High-throughput results: PubChem BioAssay, National Center for Advancing Translational Sciences (NCATS)
FLuc inh-1: Photinus pyralis luciferase inhibition | 76,000 tested, 2.5% active | purified P. pyralis luciferase, luminescence, biochemical | AID 1347043 | Potency, µM (highest dose often 115 µM), usual class: inhibitors | P08659; note: % is set by controls: 0 for no effect and ±100 for the full control effect; nearly all actives have a fitted effect of over 65% in size
Target sequence (P08659 whole entry, looked up): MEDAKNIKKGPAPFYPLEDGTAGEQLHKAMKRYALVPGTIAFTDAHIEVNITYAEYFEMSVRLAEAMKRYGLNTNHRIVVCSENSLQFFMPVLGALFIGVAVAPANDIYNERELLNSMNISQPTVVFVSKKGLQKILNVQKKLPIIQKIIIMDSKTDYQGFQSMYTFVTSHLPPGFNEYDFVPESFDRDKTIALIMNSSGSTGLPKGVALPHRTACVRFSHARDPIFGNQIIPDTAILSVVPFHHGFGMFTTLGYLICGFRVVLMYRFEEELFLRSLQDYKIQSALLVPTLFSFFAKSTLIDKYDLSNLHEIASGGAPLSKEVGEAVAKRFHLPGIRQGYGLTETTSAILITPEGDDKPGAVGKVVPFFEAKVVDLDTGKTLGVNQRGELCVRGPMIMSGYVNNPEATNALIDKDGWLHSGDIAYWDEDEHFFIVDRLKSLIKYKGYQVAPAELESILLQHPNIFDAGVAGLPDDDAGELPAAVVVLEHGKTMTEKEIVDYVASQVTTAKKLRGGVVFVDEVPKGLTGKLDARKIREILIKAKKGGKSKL
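Inhibitors were tested against purified firefly luciferase in a biochemical, low-substrate format (both substrates at 10uM) and luminescence measured with a CCD imager.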
HEK293 tox: kills HEK 293 cells. HEK 293 viability, ATP luminescence (CellTiter-Glo), 48-72 h. Potency, µM (titrated, usually from 115 µM), inactives show top-dose activity change, negative = cytotoxicity, most hits filed as inhibitors. 94,000 tested, 6.6% active. AID 1345083; note: % is set by controls: 0 for no effect and ±100 for the full control effect; nearly all actives have a fitted effect of over 60% in size
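Cytotoxicity was scored by loss of ATP-coupled luminescence (CellTiter-Glo) in HEK 293 cells. Compound treatment ran 48 or 72 hr at 37 degree Celsius, 5% CO2, 95% humidity.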
hNpr1 antagonist: antagonists of human natriuretic peptide receptor Npr1 | HEK293 hNpr1 GloSensor cGMP, ANP-stimulated luminescence | Potency, µM (doses to about 46.3 µM), inactives show at the top dose activity change, negative = inhibition, usual class: inhibitors | 76,000 tested, 1.6% active | AID 1347048; calls by dose curve; note: % is set by controls: 0 for no effect and ±100 for the full control effect; nearly all actives have a fitted effect of over 60% in size
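Compound pre-incubated 30 min at room temperature on GloSensor-loaded HEK293 cells stably carrying hNpr1 and the pGS-40F cGMP biosensor. Stimulation uses hNppA at 0.1 nM final; luminescence is taken at baseline and 20 min post-agonist.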
SNCA expr inhib: inhibitors of alpha-synuclein (SNCA) gene expression. Potency, µM (series often up to 57.2 µM), for the others: at the top dose activity change, negative = inhibition, usual class: inhibitors. AID 1671194. HEK-293 SNCA-luciferase knock-in, luminescence, 24 h. 140,000 tested, 0.17% active;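 note: plate controls were DMSO cells for no effect and cell-free wells for full effect; nearly all actives have a fitted effect of over 45% in size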
NIH3T3 tox: kills NIH 3T3 cells. NIH 3T3 viability, CellTiter-Glo ATP luminescence, 48-72 h. Potency, µM (top dose mostly 96.7 µM), without a hit: top-dose activity change, negative = cytotoxicity, usual class: inhibitors. 94,000 tested, 4.3% active. AID 1345082; note: % is set by controls: 0 for no effect and ±100 for the full control effect; nearly all actives have a fitted effect of over 55% in size
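Cytotoxicity was measured by CellTiter-Glo ATP luminescence after 48 or 72 h compound exposure at 37 °C. Mouse NIH 3T3 fibroblasts were seeded at 400 cells/well and dosed by 23 nL pin transfer.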
HEK293 viab: counter-screen for SNCA expression inhibitors: cell viability; Potency, µM (titrated, usually from 57.1 µM), inactives show top-dose activity change, negative = cytotoxicity, usual class: cytotoxic; 150,000 tested, 0.12% active; HEK-293-SNCA-luc viability, GF-AFC fluorescence, 24 h;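 note: 0% = DMSO-treated cells and -100% = medium-only wells without cells; nearly all actives have a fitted effect of over 30% in size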
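Cytotoxicity counterscreen: after 24 h compound treatment of genome-edited SNCA-luciferase HEK-293 cells, live-cell protease substrate GF-AFC read by fluorescence after 30 min; activity scaled between DMSO (0%) and medium-only (-100%), curves Hill-fitted.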
FLuc SDR no ATP: binders stabilizing firefly luciferase, without ATP; Potency, µM (doses to about 32.7 µM), inactives show at the top dose activation (signal gain), hits mostly activators; shares compounds with FLuc inh-1; Purified FLuc-C-HiBiT, Nano-Glo HiBiT luminescence, no ATP; AID 1963318; 1,300 tested, 7.8% active; note: nearly all actives have a fitted effect of over 55% in size
FLuc SDR ATP: stabilizes firefly luciferase with ATP present; shares compounds with FLuc inh-1; purified FLuc-C-HiBiT + ATP, HiBiT complementation luminescence; Potency, µM (titrated, usually from 32.7 µM), without a hit: at the top dose activation (gain of signal), hits mostly activators; 1,300 tested, 8.7% active;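 note: signal reports ligand binding via conformational change of the enzyme rather than luciferase catalysis; % of control where 0% means no effect; nearly all actives have a fitted effect of over 55% in size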
FLuc inh-2: firefly luciferase enzyme inhibition | shares compounds with FLuc inh-1 | purified FLuc-C-HiBiT enzyme, luciferin luminescence | Potency, µM (titrated, usually from 32.7 µM), without a hit: top-dose activity change, negative = inhibition, hits mostly inhibitors | 1,300 tested, 42% active | AID 1963320; note: % is set by controls: 0 for no effect and ±100 for the full control effect; nearly all actives have a fitted effect of over 70% in size
* marks the source's active call; other numbers are inactive results; i = inactive; ? = inconclusive; · = no result given; [ ] = dose if it differs, or a comment. Compounds with a hit are over-represented: about 7.4% of the library has one in this group of screens. Unless noted, calls come from the whole dose curve; as a rule, active = well fitted curve in the direction sought with a large enough effect; inconclusive = small, poorly fitted or top-dose-only effect, or another doubt; inactive = no such curve, though single readings can be large; an effect the other way counts as inactive or inconclusive. Potency is the fitted concentration of half-maximal effect.

SMILES | FLuc inh-1 | HEK293 tox | hNpr1 antagonist | SNCA expr inhib | NIH3T3 tox | HEK293 viab | FLuc SDR no ATP | FLuc SDR ATP | FLuc inh-2
Cc1cccc(-n2ncc3c(N4CCCCCC4)ncnc32)c1 | · | · | · | ? | · | 5% | 5µM* | ? | 0.88µM*
C=C1C[C@]23C[C@H]1CC[C@H]2[C@]1(C)CCC[C@@](C)(C(=O)O)[C@H]1[C@@H]3C(=O)O | · | · | · | · | · | -4% | · | · | ·
COc1cccc(NC(=O)CCc2nc(-c3ccc(C(C)(C)C)cc3)no2)c1 | · | · | · | ? | · | 2% | 20% | 16% | 7µM*
Cc1noc2c(N(C)C)cc(-c3cccnc3)nc12 | i | -5%[230 µM] | 1%[70.6 µM] | -8%[87.6 µM] | ? | 3%[87.6 µM] | · | · | ·
COc1cccc(CN2CCNc3cc(-c4ccnc(C)c4)ncc3C2)c1 | 14µM* | 71µM* | -4%[70.6 µM] | 20%[87.6 µM] | ? | -15%[87.6 µM] | 17%[49.3 µM] | 16%[49.3 µM] | ?
O=C(Nc1ccccc1)N1CCc2nc(C3CC3)nc(-c3ccc(Cl)cc3)c2C1 | i | ? | -1% | -25% | ? | -15% | 12% | 7% | -3%
COCCN1C(=O)c2cccn2CC1CNC(=O)c1ccc(F)cc1 (stereo not given) | i | -1% | 0% | ? | 2% | -3% | · | · | ·
COc1ccc(NC(=O)Nc2ccc(C)n(CC(=O)O)c2=O)cc1 | 4µM* | 12% | -4% | ? | i | -5% | 11µM* | ? | 9.9µM*
O=C(NCc1ccco1)c1cccc2c1CCN2C(=O)Nc1ccc(F)cc1 | 2.2µM* | ? | ? | 10% | ? | -10% | ? | 1.8µM* | 1.1µM*
COCCN1CC(c2n[nH]c(C3CCOCC3)n2)CCC1=O (stereo not given) | i | 1% | 1% | -5% | 2% | 7% | · | · | ·
COc1ccccc1-c1ccc2ncc(Nc3cccc(O)c3)n2n1 | ? | ? | 1%[70.6 µM] | 43%[87.6 µM] | ? | 2%[87.6 µM] | · | · | ·
CC(C)(C)CC(=O)N[C@H]1CC(C)(C)[C@@H]2C[C@@](C)(O)CC[C@]12CCC(=O)NCCc1c[nH]c2ccccc12 | i | -11% | -2% | -2% | ? | -22% | · | · | ·
O=C(Nc1ccc2c(c1)OCO2)c1cccc2c1CCN2C(=O)Nc1ccc(F)cc1 | 0.71µM* | ? | 7.1µM* | -69% | -28% | -10% | 13% | 0.25µM* | 0.2µM*
COc1ccc(-c2ncc3c(n2)OCCN(Cc2ccccc2)C3=O)cc1 | 2.5µM* | ? | 28µM* | 85%[87.6 µM] | ? | -9%[87.6 µM] | 19%[49.3 µM] | 15%[49.3 µM] | ?
COc1ccc(C(=O)Nc2noc3ccccc23)cc1 | · | · | · | ? | · | -3% | 9.9µM* | 3.1µM* | 0.88µM*
CCCCS(=O)(=O)N1CC(n2cc(COc3ccccc3)nn2)C1 | i | 2% | -3% | -15% | -8% | 5% | · | · | ·
CNC(=O)c1cc2cc(-c3c(C)noc3C)nc(-c3cccc(CO)c3)c2o1 | i | ? | 0%[70.6 µM] | 72%[87.6 µM] | ? | -10%[87.6 µM] | · | · | ·
Cc1cccc(-n2ncc3c(N4CCCC(C)C4)ncnc32)c1 (stereo not given) | · | · | · | 4µM* | · | 5% | 3.9µM* | ? | 0.7µM*
CCOc1ccc(Nc2nc(-c3ccccc3)no2)cc1 | 0.79µM* | -73% | 10µM* | 18% | 18µM* | -30% | 16% | 17% | 5µM*
Cc1c(CN2CCOc3c(O)cc(-c4nc5ccccc5s4)cc3C2)cnn1C | · | · | · | · | · | · | 13% | 9% | -5%
CCOCC1(C)COc2ccc(C(=O)Nc3ccc(Cl)cc3)cc2N1 (stereo not given) | 11µM* | 40µM* | 32µM* | -9%[87.6 µM] | 45µM* | -15%[87.6 µM] | 17%[49.3 µM] | 11%[49.3 µM] | ?
O=C(O)c1ccc(-c2noc(-c3ccc(F)cc3)n2)cc1 | · | · | · | · | · | · | ? | 0.56µM* | 0.44µM*
Cc1cc(C)c(S(=O)(=O)N2CCCC(Cn3cc(CO)nn3)C2)c(C)c1 (stereo not given) | i | -22% | 12% | 4% | -27% | -5% | · | · | ·
Cn1ncc2c(C(=O)NCc3cccnc3)cc(-c3ccc(Cl)cc3Cl)nc21 | · | ? | · | -7% | ? | -17% | · | · | ·
Cc1cncc(C(=O)N2CCOc3c(O)cc(-c4nc5ccccc5s4)cc3C2)c1 | ? | 40µM* | -6% | 21% | ? | -28% | 12% | 8% | -11%
